RORg inh: ROR gamma (mouse) transcription inhibition. Drosophila S2 Gal4-RORgamma UAS-luciferase reporter, 20 h. Potency, µM (doses to about 53.6 µM), for the others: at the top dose activity change, negative = inhibition, actives largely listed as inhibitors. hit rate 5.4% among 310,000. AID 2551; further: potency means the concentration at half of the fitted maximal effect; on the % scale 0 is the no-effect control and ±100 the full control effect; nearly all actives have a fitted effect of over 60% in size
Target sequence (P51450 whole entry, looked up, the tested form may be a part): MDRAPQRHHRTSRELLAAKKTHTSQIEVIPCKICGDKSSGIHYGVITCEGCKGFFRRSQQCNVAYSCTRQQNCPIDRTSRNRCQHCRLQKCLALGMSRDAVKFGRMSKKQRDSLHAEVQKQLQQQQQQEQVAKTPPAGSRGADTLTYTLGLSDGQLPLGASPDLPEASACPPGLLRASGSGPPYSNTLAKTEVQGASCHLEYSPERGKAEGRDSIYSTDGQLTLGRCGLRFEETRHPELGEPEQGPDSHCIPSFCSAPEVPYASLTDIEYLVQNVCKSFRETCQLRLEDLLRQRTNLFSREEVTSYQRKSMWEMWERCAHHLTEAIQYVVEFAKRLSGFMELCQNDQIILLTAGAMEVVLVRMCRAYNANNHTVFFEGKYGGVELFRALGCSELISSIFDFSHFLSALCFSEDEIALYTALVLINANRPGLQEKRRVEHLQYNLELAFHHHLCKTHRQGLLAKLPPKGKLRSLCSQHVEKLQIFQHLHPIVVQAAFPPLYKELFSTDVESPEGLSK
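Schneider cells (Drosophila), stable Gal4 DBD–ROR gamma + UAS-luc; 1 hr cmpd preincubation; Cu2+ induction 700 uM final; 20 hr ambient; luminescence.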
BCR signal inh: blocks chronic active B-cell receptor signaling; ABC-DLBCL IkBa-CBG/CBR reporter, luminescence ratio, 4 h; Potency, µM (highest dose often 46.1 µM), for inactives: at the highest dose activity change, negative = inhibition, most hits filed as inhibitors; hit rate 0.05% among 340,000; AID 493014; active means well fitted inhibition curve with a large enough effect in the signal ratio, with a control signal flat, not every such curve was filed as active; inconclusive means small, poorly fitted or top-dose-only effect, or effect the other way, or a change in a side signal; the % refers to the signal ratio;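 further: potency means the concentration at half of the fitted maximal effect; plate controls were basal doxycycline-induced cells for no effect and cells given 10 µM MG132 for full effect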
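Cell line TMD8 (human ABC DLBCL), stably expressing tet-inducible CBG68-IkBa fusion and CBR; IMDM/0.5% FBS; cpd up to 46 uM; dox induction, 4 h, 37C/5% CO2; dual luminescence; green/red ratio; MG132 control.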
Giardia killer: Giardia lamblia killing. activity change, % at 7.66 µM, hits read low. Giardia lamblia trophozoite viability. hit rate 0.15% among 340,000; in the data active means activity change below about -80%; inconclusive means between about -30% and that limit;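 further: parasites exposed to compound for two days anaerobically before the ATP read; on the % scale 0 is the no-effect control and ±100 the full control effect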
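Media and compound were dispensed first, then trophozoites at 100 cells/well; plates sat 48 hrs at 37 deg C without oxygen before ATP luminescence reagent was added and read after 15-30 min at room temperature.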
MCF10A rerep: induces DNA re-replication in MCF 10a normal breast cells; Potency, µM (titrated, usually from 46.1 µM), for inactives: at the top dose activity, positive = re-replication, usual class: activators; hit rate 2.9% among 350,000; MCF 10A DNA re-replication, Hoechst nuclear intensity, 48 h; further: potency means the concentration at half of the fitted maximal effect; % of control where 0% means no effect; nearly all actives have a fitted effect of over 50% in size
VP16 counter: Gal4-VP16 reporter inhibition counter-screen; AID 2546; Drosophila S2 Gal4-VP16 UAS-luciferase, luminescence, 20 h; hit rate 3.5% among 310,000; Potency, µM (titrated, usually from 53.6 µM), for inactives: at the highest dose activity, negative = inhibition, hits mostly inhibitors;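 further: Gal4-VP16 expression switched on by copper sulfate through the metallothionein promoter; potency means the concentration at half of the fitted maximal effect; on the % scale 0 is the no-effect control and ±100 the full control effect; nearly all actives have a fitted effect of over 50% in size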
SW480 rerep: inducers of DNA re-replication in SW480 colon cancer cells; hit rate 1.8% among 340,000; Potency, µM (highest dose often 46.1 µM), without a hit: at the top dose re-replication activation, actives largely listed as activators; SW480 DNA re-replication, Hoechst DNA content imaging, 48 h; further: potency means the concentration at half of the fitted maximal effect; % of control where 0% means no effect; nearly all actives have a fitted effect of over 55% in size
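Compounds, transferred as 23 nL by pin tool, were incubated with cells for 48 hr; DNA content per nucleus was then quantified by Hoechst staining and fluorescence plate imaging.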
* = called active by the depositor; ? = inconclusive; . = not tested or not shown; [ ] = another dose, or the depositor's remark. Sampled rows, rich in hits. Any-hit rate of the full collection: about 8.3%. Unless noted, the call rests on the fitted dose curve; in most records, active means well fitted curve in the direction sought with a large enough effect; inconclusive means small, poorly fitted or top-dose-only effect, or another doubt; inactive means no such curve, though single readings can be large; an effect the other way counts as inactive or inconclusive.

SMILES	RORg inh	BCR signal inh	Giardia killer	MCF10A rerep	VP16 counter	SW480 rerep
CC(C)n1cc(NC(=O)c2cc(-c3ccccc3)on2)cn1	20%	?	0	3.7µM*	3%	5.2µM*
COc1ccc(-c2csc(NC(=O)c3ccco3)n2)cc1	?	?	-15	13%	25%	1%[9.22 µM]
COc1cc(/C=N/Nc2ccc(C(=O)O)cc2)cc(OC)c1OC	?	?	-2	2%	?	4%
C=CC[C@H](CC(=O)N(CCO)Cc1ccccc1)C(=O)N[C@@H](COC(=O)[C@H](CC=C)CC(=O)OC(C)(C)C)Cc1c[nH]c2ccccc12	.	?	5	23µM*	.	25%
CCN(CC)S(=O)(=O)c1cc(NC(=O)C(C)N2CCN(c3ccccn3)CC2)ccc1C (centres undefined)	21%	?	-15	3%	2%	8%[1.84 µM]
CC(=O)Nc1ccc(C(=O)N/N=C/c2cc(Br)cc(Br)c2O)cc1	5µM*	3%	-13	?	-25%	-146%
O=C(NC(=S)Nc1ccccc1C(=O)O)c1ccc2ccccc2c1	2%	?	8	5%	1%	-4%
COc1ccc(/C=N/NC(=O)c2[nH]c3ccc(C)cc3c2-c2ccccc2)c(C(=O)O)c1OC	-10%	?	-5	5.8µM*	-2%	?
O=C(CC1SC2=NCCN2C1=O)Nc1ccc(Br)cc1 (centres undefined)	59%	9%	-4	-3%	-3%	-6%
CCOC(=O)c1cc2c(=O)n3ccccc3nc2n(C)c1=NC(=O)c1c(-c2c(F)cccc2Cl)noc1C	.	.	9	23µM*	.	1.3µM*
C/C(=N\NC(=O)c1cccc(Cl)c1)C1C(=O)c2ccccc2C1=O	-4%	?	-2	?	-4%	3.7µM*
COc1ccnc(Oc2ccccc2)c1C#N	4%	-9%	-9	1%	-3%	1%
NC(=O)C1CCN(C(=O)c2cc(-c3ccc(Cl)s3)nc3ccccc23)CC1	.	-4%	4	?	.	18µM*
Cc1ccc(S(=O)(=O)c2cc3c(=O)n4ccccc4nc3n(C)c2=N)cc1C	-21%	0%	-12	4.1µM*	4%	-7%
COc1ccc(C(=O)Nc2ccc3ccccc3n2)c(OC)c1OC	8.9µM*	?	?	23%	10µM*	4%
CCc1ccc(NC(=O)C/C(C)=N/NC(=O)COc2ccccc2C)cc1	-32%	-17%	?	14%	16%	-5%
CCCCOc1ccc(C(=O)NCC(=O)OC2CCOC2=O)cc1 (centres undefined)	-14%	.	-1	3.3µM*	-12%	?
Cc1ccc(-n2ncc(C(=O)N3CCN(C(=O)c4ccco4)CC3)c2-n2cccc2)cc1	34%	4%	6	2%	-10%	-3%
Cc1c(NC(=O)C(C)OC(=O)C23CC4CC(CC(Br)(C4)C2)C3)c(=O)n(-c2ccccc2)n1C (centres undefined)	24%	0%	?	1.5µM*	-8%	-32%
O=C(/C=C/c1ccc(F)cc1)NC(=S)NNC(=O)[C@H]1C[C@@H]1c1ccccc1	?	-2%	22	-8%	-8%	17%
O=C(Nc1nccs1)c1cc(-c2ccncc2)nc2ccccc12	-31%	?	6	-11%	-14%	0%
Cc1sc(NC(=O)c2ccco2)c(CN2CCN(Cc3ccccc3)CC2)c1C	16%	0%	26	23µM*	-8%	?
COc1c(Cl)cccc1-c1cn2ccccc2n1	11µM*	?	-21	-4%	?	-40%
CCOC(=O)/C=c1/s/c(=C/c2ccc3cc(OC)ccc3c2)c(=O)n1CC(=O)NCC1CCCO1 (centres undefined)	.	.	5	?	.	3.7µM*
CCOC(=O)/C(=N/Nc1ccc(Br)cc1)N1CC(C)OC(C)C1 (centres undefined)	.	.	5	?	.	10%
SMILES	RORg inh	BCR signal inh	Giardia killer	MCF10A rerep	VP16 counter	SW480 rerep
Cc1ccccc1OCC(=O)NC(=S)Nc1cccc2cc(O)ccc12	-58%	0%	-13	?	?	24%
COc1ccc(N2CCN(C(=O)CN(c3cccc(OC)c3)S(=O)(=O)c3ccccc3)CC2)cc1	?	-1%	16	11%	28%	-1%
O=C(NCCNc1ccnc2cc(Cl)ccc12)c1ccccc1F	?	1%	31	1%	11µM*	-3%
O=C(Nc1ccccc1)OCc1cc(-c2ccccc2Cl)on1	?	?	7	26µM*	4%	-5%
Cc1ccc(OCCC(=O)OCC(=O)N2CCN(S(=O)(=O)c3ccc(Cl)cc3)CC2)cc1	.	?	15	4%	.	18µM*
COc1ccc(-c2ccc3c(N)c(C(=O)NC(C)C)sc3n2)cc1OC	-1%	-24%	8	18µM*	-4%	18µM*
Cc1cccc(C)c1NC(=O)CN1CCN(C(=O)c2ccc(OCc3cn4ccccc4n3)cc2)CC1	.	1%	17	14%	.	1%
Fc1ccccc1Cn1cc(C(=S)N2CCOCC2)c2ccccc21	?	?	12	17%	14%	-13%
O=C(NNS(=O)(=O)c1ccccc1[N+](=O)[O-])c1cccc(Br)c1	5%	12%	0	-1%	-4%	-10%
Cc1ccc(N2CC(NC(=O)c3ccco3)CC2=O)cc1C (centres undefined)	.	4%	.	.	.	.
COc1ccc(-c2nc(CSCC(=O)NCc3ccc4c(c3)OCO4)c(C)o2)cc1	13µM*	0%	-21	1%	13µM*	-7%
COc1cc(NC(=O)c2cc(-c3ccccc3)on2)cc(OC)c1OC	-15%	?	7	?	-3%	0%
O=C(C1CCN(S(=O)(=O)c2cccs2)CC1)N(c1ccccn1)C1CCCCC1	-10%	-12%	-2	9%	-5%	4%
Cc1ccc(S(=O)(=O)n2nccc2-c2c(-c3ccc(Cl)cc3)noc2C)cc1	?	8%	3	7%	-10%	1%
O=[N+]([O-])c1ccc(/C=N/NC(=S)Nc2ccccc2F)o1	7.1µM*	-23%	-16	-10%	7.9µM*	13%
CCCCOCCCNC(=O)C1CCCCC1	-4%	-4%	11	12µM*	-6%	?
COc1ccccc1CC(=O)N1CCN(S(=O)(=O)c2ccccc2)CC1	24%	1%	-18	-2%	7%	23%
O=C(N/N=C/c1ccccc1)c1[nH]c2ccc(Br)cc2c1-c1ccccc1	?	?	-10	?	?	?
S=C1SCN(Cc2ccccn2)CN1Cc1ccco1	?	?	0	4.1µM*	-5%	7.3µM*
CCOC(=O)/C=c1\s/c(=C\c2c(OC)ccc3ccccc23)c(=O)n1CC(=O)NCC1CCCO1 (centres undefined)	-8%	?	-3	1.2µM*	-1%	5.8µM*
COc1cc(/C=N/NC(=O)c2csc3c2CCCC3)ccc1OCCN1CCOCC1	-27%	5%	8	?	-24%	1%
Cc1cc(C(=O)CSc2nnc(C3CC3)n2C2CC2)c(C)n1C(C)C	.	0%	-11	3%	.	20%

Compound activity: PubChem BioAssay, National Center for Advancing Translational Sciences (NCATS)
